Experimental data reported in PubChem BioAssay (NCATS).
Results filed as inconclusive are left out. Values without a mark were called inactive. Activity calls are given as the source filed them. Calls come from the whole dose curve; as a rule, active = well fitted inhibition curve with a large enough effect; inconclusive = small, poorly fitted or top-dose-only effect; inactive = flat fitted curve, though single readings scatter. *1 amine or outer side, *2 acyl side, *3 side chain or, on linkers, in order; H or OH if unused. Where a SMILES comes first, the peptide text is derived from it. [ ]: non-standard residue; d: D form. X4 = CC(C)=CCc1cc(C(O)C(N[*:1])C(=O)[*:2])ccc1O

These compounds were tested on HEK293 (assay: Cytotoxic Profiling of Annotated Libraries Using Quantitative High-Throughput Screening (AID 1296008; note: nearly all actives have a fitted effect of over 60% in size)). Conditions: Five cell lines viability, CellTiter-Glo ATP luminescence, 48-72 h; max response: hits give low values.
In short: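 Compounds were pin-transferred onto cells and incubated 48 or 72 hr at 37 degree Celsius, 95% humidity. CellTiter-Glo was added, plates sat 10 min at room temperature, then ATP-coupled luminescence was imaged as the viability read-out.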
% is set by controls: 0 for no effect and ±100 for the full control effect; potency is the fitted concentration of half-maximal effect.

| SMILES | Potency | max response |
| --- | --- | --- |
| C#CC[C@H](c1nc2cc(Cl)ccc2c(=O)n1Nc1ccccc1)N(CCCN)C(=O)c1cccc(Cl)c1F | 1.46 µM (active) |  |
| C[C@@H]1C[C@H]2O[C@@H]2/C=C\C=C\C(=O)Cc2c(Cl)c(O)cc(O)c2C(=O)O1 | 0.0873 µM (active) |  |
| Cc1nc([C@](C)(O)CO)sc1-c1cnc(N)c(O[C@H](C)c2cc(F)ccc2-n2nccn2)c1 | 13 µM (active) |  |
| CC[C@@H](N)CNc1ccnc(-c2cc(-c3cnn(C)c3)ccc2O)n1 | 5.17 µM (active) |  |
| COc1cc(O)cc(C)c1C(=O)O[C@@H]1[C@H](O)[C@@H](CO)O[C@H]1n1ccc(=O)[nH]c1=O | 5.63 µM (active) |  |
| NC1(C(=O)NC(CCO)c2ccc(Cl)cc2)CCN(c2ncnc3[nH]ccc23)CC1 (stereo unspecified) | 1.03 µM (active) |  |
| CC(C)CCC(=O)CC1c2ccccc2C(=O)N1c1ccc2ccc(Cl)nc2n1 (stereo unspecified) | 16.4 µM (active) |  |
| Cc1c(C(=O)Nc2ccc(N3CC(C)OC(C)C3)nc2)cccc1-c1ccc(OC(F)(F)F)cc1 (stereo unspecified) | 9.2 µM (active) |  |
| CC(C)=CCc1cc(C(O)C2NC(=O)CNC(=O)C(Cc3c[nH]c4ccccc34)NC(=O)C3CCCN3C(=O)CNC(=O)C(C(C)C)NC(=O)CNC2=O)ccc1O (stereo unspecified) (cyclo(G[X4]GVGPW); configuration not given here) |  | -8.38% |
| Cc1noc(-c2ccc(-c3ccc(CC(=O)O)cc3)cc2)c1NC(=O)O[C@H](C)c1ccccc1 |  | -14% |
| CC(C)C(CO)Nc1nc(Nc2cc(N)cc(Cl)c2)c2ncn(C(C)C)c2n1 (stereo unspecified) | 16.4 µM (active) |  |
